{"source": "paper PMC6792352", "about": "“Limited Chemical Structural Diversity Found to Modulate Thyroid Hormone Receptor in the Tox21 Chemical Library” (Environmental Health Perspectives, 2019)", "tested_on": "thyroid hormone receptor (endogenous TRα and TRβ)", "set-up": "species or system GH3-TRE-Luc (rat pituitary); GH3-TRE-Luc luciferase reporter, antagonist mode against 1 nM T3, loss of signal, qHTS", "details": "read-out: Average AC50 (uM) GH3-TRE-Antag", "key": {"[1]": {"details": "antagonist mode, 1 nM T3, no GH3 cytotoxicity hit"}, "[2]": {"details": "antagonist mode, 1 nM T3, no GH3 cytotoxicity hit, 24 h"}}, "note": "Structures can show the parent of a compound that is named as a salt. Where two headings read alike, the source gives them in different places."}
{"smiles": "CCOP(=S)(OCC)SC(CCl)N1C(=O)c2ccccc2C1=O", "note": "(centres unmarked) [Dialifor]", "values": [{"measurement": "AC50", "setting": "[1]", "result": "> 90", "unit": "µM"}]}
{"smiles": "Clc1cc(Cl)c(-c2cc(Cl)c(Cl)cc2Cl)cc1Cl", "note": "[2,2',4,4',5,5'-Hexachlorobiphenyl]", "values": [{"measurement": "AC50", "setting": "[1]", "result": 35.4, "unit": "µM"}]}
{"smiles": "COP(=S)(OC)Oc1cc(Cl)c(Br)cc1Cl", "note": "[Bromofos]", "values": [{"measurement": "AC50", "setting": "[1]", "result": 65.8, "unit": "µM"}]}
{"smiles": "COc1ccc(N)cc1", "note": "[4-Methoxyaniline]", "values": [{"measurement": "AC50", "setting": "[2]", "result": 89.4, "unit": "µM"}]}
{"smiles": "O=c1c2ccccc2c(=O)c2c1cc(Cl)c1[nH]c3c([nH]c12)c(Cl)cc1c(=O)c2ccccc2c(=O)c13", "note": "[D&C Blue No. 9]", "values": [{"measurement": "AC50", "setting": "[1]", "result": 57.8, "unit": "µM"}]}
{"smiles": "CON(C)C(=O)Nc1ccc(Br)c(Cl)c1", "note": "[Chlorbromuron]", "values": [{"measurement": "AC50", "setting": "[1]", "result": 60.7, "unit": "µM"}]}
{"smiles": "C[C@@H]1[C@H]2Cc3ccc(O)cc3[C@]1(C)CCN2C", "note": "[(-)-Metazocine fumarate (1:1)]", "values": [{"measurement": "AC50", "setting": "[1]", "result": 50.6, "unit": "µM"}]}
{"smiles": "CN1C(=O)CN=C(c2ccccc2)c2cc(Cl)ccc21", "note": "[Diazepam]", "values": [{"measurement": "AC50", "setting": "24 h, antagonist", "result": 49.5, "unit": "µM"}]}
{"smiles": "CCOP(=S)(OCC)SCn1nnc2ccccc2c1=O", "note": "[Azinphos-ethyl]", "values": [{"measurement": "AC50", "setting": "[1]", "result": "> 90", "unit": "µM"}]}
{"smiles": "C[C@]12C=CC(=O)C=C1CC[C@@H]1[C@@H]2CC[C@@]2(C)[C@H]1CC[C@]2(C)O", "note": "[Methandrostenolone]", "values": [{"measurement": "AC50", "setting": "[1]", "result": 34.4, "unit": "µM"}]}
{"smiles": "Cn1c(-c2ccccc2)cc(-c2ccccc2)[n+]1C", "note": "[Difenzoquat metilsulfate]", "values": [{"measurement": "AC50", "setting": "[1]", "result": 68.7, "unit": "µM"}]}
{"smiles": "CSCCCN=C=S", "note": "[3-(Methylthio)propyl isothiocyanate]", "values": [{"measurement": "AC50", "setting": "24 h, antagonist", "result": "> 90", "unit": "µM"}]}
{"smiles": "C[C@]12CC[C@H]3[C@@H](CCC4=C(Cl)C(=O)CC[C@@]43C)[C@@H]1CC[C@@H]2O", "note": "[Clostebol]", "values": [{"measurement": "AC50", "setting": "[1]", "result": 29.2, "unit": "µM"}]}
{"smiles": "C=CC(=O)OCCO", "note": "[2-Hydroxyethyl acrylate]", "values": [{"measurement": "AC50", "setting": "[1]", "result": 51.5, "unit": "µM"}]}
{"smiles": "COP(=S)(OC)SCN1C(=O)c2ccccc2C1=O", "note": "[Phosmet]", "values": [{"measurement": "AC50", "setting": "[1]", "result": "> 50", "unit": "µM"}]}
{"smiles": "Oc1c(Br)cc(Br)cc1Br", "note": "[2,4,6-Tribromophenol]", "values": [{"measurement": "AC50", "setting": "[1]", "result": "> 50", "unit": "µM"}]}
{"smiles": "COc1ccc(N)cc1", "note": "[4-Methoxyaniline hydrochloride]", "values": [{"measurement": "AC50", "setting": "[2]", "result": 81.8, "unit": "µM"}]}
{"smiles": "COP(=S)(OC)Oc1ccc(Sc2ccc(OP(=S)(OC)OC)cc2)cc1", "note": "[Temephos]", "values": [{"measurement": "AC50", "setting": "[1]", "result": "> 50", "unit": "µM"}]}
{"smiles": "Clc1cccc(N2CCNCC2)c1", "note": "[1-(3-Chlorophenyl)piperazine]", "values": [{"measurement": "AC50", "setting": "[1]", "result": 20, "unit": "µM"}]}
{"smiles": "CCc1cc(OC)c(C[C@@H](C)N)cc1OC", "note": "[(-)-2,5-Dimethoxy-4-ethylamphetamine hydrochloride]", "values": [{"measurement": "AC50", "setting": "24 h, antagonist", "result": 71.2, "unit": "µM"}]}
{"smiles": "Clc1ccccc1-c1ccccc1Cl", "note": "[2,2'-Dichlorobiphenyl]", "values": [{"measurement": "AC50", "setting": "[1]", "result": "> 100", "unit": "µM"}]}
{"smiles": "O=C1Nc2ccc(Cl)cc2C(c2ccccc2Cl)=NC1O", "note": "(centres unmarked) [Lorazepam]", "values": [{"measurement": "AC50", "setting": "24 h, antagonist", "result": "> 50", "unit": "µM"}]}
{"smiles": "CC(=O)O[C@H]1CC[C@@]2(C)C(=CC[C@@H]3[C@@H]2CC[C@]2(C)C(=O)CC[C@@H]32)C1", "note": "[Dehydroepiandrosterone acetate]", "values": [{"measurement": "AC50", "setting": "[1]", "result": 17.4, "unit": "µM"}]}
{"smiles": "C=C(Cl)CSC(=S)N(CC)CC", "note": "[Sulfallate]", "values": [{"measurement": "AC50", "setting": "[1]", "result": 86.5, "unit": "µM"}]}
{"smiles": "C[C@H](CN1CCOCC1)C(C(=O)N1CCCC1)(c1ccccc1)c1ccccc1", "note": "[Dextromoramide tartrate]", "values": [{"measurement": "AC50", "setting": "[1]", "result": 56.7, "unit": "µM"}]}
{"smiles": "O=C(O)Cc1ccccc1", "note": "[Phenylacetic acid]", "values": [{"measurement": "AC50", "setting": "[1]", "result": 18.1, "unit": "µM"}]}
{"smiles": "Nc1ccc2c(c1)Cc1ccccc1-2", "note": "[2-Aminofluorene]", "values": [{"measurement": "AC50", "setting": "[1]", "result": 52, "unit": "µM"}]}
{"smiles": "COc1ccc2[nH]cc(CCN(C(C)C)C(C)C)c2c1", "note": "[5-Methoxy-N,N-diisopropyltryptamine hydrochloride]", "values": [{"measurement": "AC50", "setting": "[1]", "result": 70.7, "unit": "µM"}]}
{"smiles": "COP(=S)(OC)Oc1ccc([N+](=O)[O-])cc1Cl", "note": "[Dicapthon]", "values": [{"measurement": "AC50", "setting": "[1]", "result": 79, "unit": "µM"}]}
